# The source made the active and inactive calls. Unless noted, no rule for the calls is given here.
# What was measured:
# [1] = anti-His antibody binders, primary screen, artefact control for SMM control protein annotation, biochemical, small-molecule microarray, 635 nm fluorescence (AID 1128); settings: anti-His Alexa647 antibody binding, higher = more signal;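 also: score merges feature fluorescence with signal-to-noise for each printed compound spot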
# [2] = test system: Human papillomavirus type 1a E7 protein (residues 1-88); experiment: HPV1a E7 small-molecule binders, primary screen, biochemical, small-molecule microarray, residues 1-88, 635 nm (AID 1129); settings: small-molecule microarray binding, fluorescence 635 nm; higher = more signal
# [3] = target: Focal adhesion kinase 1 (Homo sapiens) (UniProt Q05397); experiment: small-molecule microarray binders of FAK, primary screen, biochemical, 635/667 nm fluorescence, BSA, DTT (AID 1130); settings: PTK2 binding, 635 nm fluorescence, higher = more signal;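 also: composite of spot emission at 667 nm and signal to noise over triplicate slides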
# [4] = test system: Fibrinogen (Alexa647-labelled); experiment: fibrinogen binders on compound microarrays, profiling panel, artefact control for SMM control-protein annotation, biochemical, small-molecule microarray, 635/667 nm fluorescence (AID 1131); settings: fibrinogen-A647 binding fluorescence, higher = more signal;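 also: z-score merges 667 nm fluorescence with per-spot signal-to-noise over triplicate slides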
# [5] = target: Follistatin (Homo sapiens) (UniProt P19883); experiment: follistatin binders on small-molecule microarrays, primary screen, biochemical, small-molecule microarray, 635/667 nm fluorescence (AID 1132); settings: FST binding, 635 nm fluorescence, higher = more signal
# [6] = target: Fibroblast growth factor 2 (Homo sapiens) (UniProt P09038); experiment: FGF2 binders on small-molecule microarrays, primary screen, biochemical, small-molecule microarray, 635/667 nm fluorescence (AID 1133); settings: small-molecule microarray binding, FGF2, fluorescence 635/667; higher = more signal
# [7] = mitochondrial membrane potential change in A549 cells, profiling panel, cell-based, JC-1 fluorescence, basal, 24 h, 100 nL (AID 1138); settings: higher = more signal;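 also: A549 lung adenocarcinoma cells under basal conditions with no added stimulus; test concentration not given here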
# Lefty1 = Lefty1 binders on small-molecule microarrays, primary screen, biochemical, small-molecule microarray, 635/667 nm fluorescence (AID 1139); settings: small-molecule microarray binding, fluorescence 635/667; higher = more signal
# [8] = test system: wheat germ agglutinin (Triticum aestivum), Alexa647-labelled; experiment: wheat germ agglutinin binders on compound microarrays, profiling panel, artefact control for SMM control-protein annotation, biochemical, small-molecule microarray, 635/667 nm fluorescence (AID 1140); settings: WGA-A647 binding, 635 nm fluorescence, higher = more signal;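 also: score merges 667 nm feature emission with signal to noise over triplicate slides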
# [9] = target: Luciferin 4-monooxygenase (Photinus pyralis) (UniProt P08659); experiment: firefly luciferase enzyme inhibitors, primary screen, biochemical, luminescence, purified enzyme, 2006 set (AID 1141); settings: SteadyGlo luminescence, 30 min, higher = more signal, called active from +8 up or from −8 down;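 also: cell-free assay with purified firefly luciferase at 100 ng per well in PBS; test concentration not given here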
# [10] = test system: Wnt5a (protein binding on small-molecule microarray); experiment: Wnt5a binders on small-molecule microarray, primary screen, biophysical, 635/667 nm fluorescence (AID 1142); settings: 635 nm fluorescence, higher = more signal;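 also: fluorescence read at 667 nm with signal to noise per printed feature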
# [11] = cell viability in Huh7 cells, primary screen, cytotoxicity control for HCV replication inhibitor project, CellTiter-Glo luminescence, basal, 48 h (AID 1143); settings: Huh7 HCV replicon, higher = more signal, called active from +8 up or from −8 down;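 also: Huh7 hepatoma cells carrying a hepatitis C replication reporter with no stimulus; test concentration not given here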
# [12] = P. aeruginosa biofilm formation inhibitors, primary screen, PAO1 strain, BacTiter-Glo luminescence, LB-PBS (AID 1144); settings: 12 h, higher = more signal
# [13] = CREB reporter modulators without forskolin, primary screen, cell-based, PC12, CRE-LacZ reporter, unstimulated (AID 1145); settings: no forskolin, luminescence, 4.5 h, higher = more signal, called active from +8 up or from −8 down
# [14] = CREB reporter modulators under forskolin, primary screen, cell-based, PC12, CRE-LacZ reporter, forskolin-stimulated (AID 1146); settings: luminescence, 4.5 h, higher = more signal, called active from +8 up or from −8 down;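 also: PC12 cells with 6xCRE LacZ reporter stimulated by forskolin 10 µM; beta-galactosidase reporter signal reflecting CREB driven transcription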
# [15] = target: Streptavidin (Streptomyces avidinii) (UniProt P22629); experiment: streptavidin binders on small-molecule microarray, primary screen, artefact control for SMM compound annotation, biophysical, 635/667 nm fluorescence (AID 1147); settings: streptavidin binding, higher = more signal;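 also: signal reflects streptavidin binding to arrayed compounds as a control protein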
# [16] = small-molecule binders of probe aInhba, primary screen, biochemical, small-molecule microarray, 635/667 nm fluorescence (AID 1148); settings: higher = more signal;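 also: score merges 667nm spot fluorescence with signal-to-noise for antibody binding to printed compounds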
# Torsin-1A (Homo sapiens) [17] = target: Torsin-1A (Homo sapiens) (UniProt O14656); experiment: torsin A binders from cell lysate, primary screen, small-molecule microarray, wild-type, 635/667 nm (AID 1149); settings: COS7 hTOR1A-WT lysate, 635 nm fluorescence, higher = more signal
# Torsin-1A (Homo sapiens) [18] = target: Torsin-1A (Homo sapiens) (UniProt O14656); experiment: small-molecule binders of mutant TOR1A in lysate, primary screen, cell lysate, small-molecule microarray, COS7 lysate, 635/667 nm fluorescence (AID 1150); settings: COS7 hTOR1A mutant lysate, 635 nm fluorescence, higher = more signal;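 also: score pools 667 nm emission and signal to noise measuring lysate protein binding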
# [19] = test system: Sonic hedgehog protein (Shh); experiment: small-molecule binders of Shh protein, primary screen, biochemical, small-molecule microarray, 635/667 nm fluorescence (AID 1151); settings: small-molecule microarray binding, 635 nm fluorescence; higher = more signal;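 also: Shh protein binding to compounds spotted on small-molecule microarray slides; score combines spot fluorescence intensity with signal-to-noise across triplicate slides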
# Chain of Streptavidin (Streptomyces avidinii) (P22629 whole entry, looked up): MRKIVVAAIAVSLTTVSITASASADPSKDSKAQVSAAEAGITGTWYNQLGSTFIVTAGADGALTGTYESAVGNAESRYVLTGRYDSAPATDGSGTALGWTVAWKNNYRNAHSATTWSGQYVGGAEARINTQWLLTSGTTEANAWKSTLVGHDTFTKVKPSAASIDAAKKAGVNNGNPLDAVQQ
# Chain of Fibroblast growth factor 2 (Homo sapiens) (P09038 whole entry, looked up): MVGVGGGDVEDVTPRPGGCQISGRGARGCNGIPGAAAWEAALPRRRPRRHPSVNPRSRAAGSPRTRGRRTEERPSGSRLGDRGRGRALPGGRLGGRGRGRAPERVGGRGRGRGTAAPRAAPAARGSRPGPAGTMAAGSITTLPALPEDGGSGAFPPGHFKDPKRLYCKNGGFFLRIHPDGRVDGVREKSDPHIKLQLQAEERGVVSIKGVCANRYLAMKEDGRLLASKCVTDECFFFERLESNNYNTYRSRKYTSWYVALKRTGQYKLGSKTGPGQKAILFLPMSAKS
# Chain of Focal adhesion kinase 1 (Homo sapiens) (Q05397 whole entry, looked up): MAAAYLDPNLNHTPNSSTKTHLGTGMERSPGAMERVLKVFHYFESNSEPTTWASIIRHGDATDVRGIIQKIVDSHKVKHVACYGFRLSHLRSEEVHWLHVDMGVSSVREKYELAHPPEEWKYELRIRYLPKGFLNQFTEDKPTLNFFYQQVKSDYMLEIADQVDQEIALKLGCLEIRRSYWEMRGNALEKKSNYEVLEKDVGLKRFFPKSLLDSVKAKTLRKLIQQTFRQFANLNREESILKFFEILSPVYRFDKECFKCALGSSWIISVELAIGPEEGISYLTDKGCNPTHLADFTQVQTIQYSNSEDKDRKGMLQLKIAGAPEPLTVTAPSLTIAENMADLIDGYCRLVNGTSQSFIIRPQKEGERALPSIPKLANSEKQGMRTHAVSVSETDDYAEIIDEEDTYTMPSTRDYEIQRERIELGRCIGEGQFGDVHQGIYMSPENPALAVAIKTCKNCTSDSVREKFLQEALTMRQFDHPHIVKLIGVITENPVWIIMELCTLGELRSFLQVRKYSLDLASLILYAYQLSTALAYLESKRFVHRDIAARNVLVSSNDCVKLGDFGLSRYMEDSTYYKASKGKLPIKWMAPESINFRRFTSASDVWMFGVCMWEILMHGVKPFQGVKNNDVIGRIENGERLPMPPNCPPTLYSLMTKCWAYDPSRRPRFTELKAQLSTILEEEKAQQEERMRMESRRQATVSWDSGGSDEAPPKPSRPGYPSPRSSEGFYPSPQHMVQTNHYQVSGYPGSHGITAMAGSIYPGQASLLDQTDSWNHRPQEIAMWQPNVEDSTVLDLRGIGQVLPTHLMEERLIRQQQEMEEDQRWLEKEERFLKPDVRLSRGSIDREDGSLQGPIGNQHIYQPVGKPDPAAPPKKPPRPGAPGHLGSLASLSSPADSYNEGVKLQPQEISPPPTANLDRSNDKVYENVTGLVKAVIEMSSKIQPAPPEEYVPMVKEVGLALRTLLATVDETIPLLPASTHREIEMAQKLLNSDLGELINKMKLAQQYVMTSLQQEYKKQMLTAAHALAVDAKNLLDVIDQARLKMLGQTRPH
# Chain of Follistatin (Homo sapiens) (P19883 whole entry, looked up): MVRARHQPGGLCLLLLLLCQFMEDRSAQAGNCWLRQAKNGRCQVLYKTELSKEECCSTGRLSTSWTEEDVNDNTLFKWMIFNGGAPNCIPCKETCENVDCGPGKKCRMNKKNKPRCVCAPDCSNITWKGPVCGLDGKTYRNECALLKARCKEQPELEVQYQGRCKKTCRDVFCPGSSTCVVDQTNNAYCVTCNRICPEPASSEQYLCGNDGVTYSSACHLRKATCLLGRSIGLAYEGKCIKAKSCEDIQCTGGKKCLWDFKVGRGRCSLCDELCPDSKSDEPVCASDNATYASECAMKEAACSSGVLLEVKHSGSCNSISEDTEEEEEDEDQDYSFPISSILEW
# Chain of Torsin-1A (Homo sapiens) (O14656 whole entry, looked up): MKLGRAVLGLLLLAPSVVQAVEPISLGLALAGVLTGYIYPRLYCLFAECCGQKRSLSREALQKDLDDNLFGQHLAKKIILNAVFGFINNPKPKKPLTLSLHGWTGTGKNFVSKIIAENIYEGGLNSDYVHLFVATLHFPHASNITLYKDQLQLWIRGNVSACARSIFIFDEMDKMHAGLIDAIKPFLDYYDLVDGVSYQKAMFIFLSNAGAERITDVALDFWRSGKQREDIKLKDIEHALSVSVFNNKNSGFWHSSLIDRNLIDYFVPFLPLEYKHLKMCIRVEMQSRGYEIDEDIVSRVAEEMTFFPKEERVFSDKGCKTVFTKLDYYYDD
# Chain of Luciferin 4-monooxygenase (Photinus pyralis) (P08659 whole entry, looked up): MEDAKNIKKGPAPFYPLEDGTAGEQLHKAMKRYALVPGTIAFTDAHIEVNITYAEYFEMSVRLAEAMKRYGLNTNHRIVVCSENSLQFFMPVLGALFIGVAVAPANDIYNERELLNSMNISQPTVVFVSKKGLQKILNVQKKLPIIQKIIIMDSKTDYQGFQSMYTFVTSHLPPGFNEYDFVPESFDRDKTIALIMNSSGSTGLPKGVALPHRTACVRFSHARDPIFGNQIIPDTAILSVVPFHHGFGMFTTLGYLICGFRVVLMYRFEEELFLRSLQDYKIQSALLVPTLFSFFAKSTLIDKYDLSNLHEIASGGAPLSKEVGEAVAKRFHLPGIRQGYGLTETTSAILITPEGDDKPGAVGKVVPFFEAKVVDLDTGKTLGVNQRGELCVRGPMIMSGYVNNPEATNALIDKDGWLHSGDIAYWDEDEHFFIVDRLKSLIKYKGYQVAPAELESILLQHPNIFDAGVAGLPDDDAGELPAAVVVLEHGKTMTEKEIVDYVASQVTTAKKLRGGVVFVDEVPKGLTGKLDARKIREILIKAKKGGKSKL
SMILES,composite z-score [1],composite z-score [2],composite z-score [3],composite z-score [4],composite z-score [5],composite z-score [6],z-score [7],composite z-score (Lefty1),composite z-score [8],z-score [9],composite z-score [10],z-score [11],z-score [12],z-score [13],z-score [14],composite z-score [15],composite z-score [16],composite z-score (Torsin-1A (Homo sapiens) [17]),composite z-score (Torsin-1A (Homo sapiens) [18]),composite z-score [19]
CC(C)CCC[C@@H](C)[C@H]1CC[C@@]2(C)C3=C(CC[C@]12C)[C@@]1(C)CC[C@H](OC(=O)C(C)(C)C)C(C)(C)C1CC3 (stereo not given in full),0.43,0.586,0.0226,0.551,0.828,0.232,0.4,0.543,0.0969,0.159 (inactive),0.228,-2.46 (inactive),-0.738 (inactive),0.12 (inactive),-1.2 (inactive),0.122,-0.186,0.89,0.31,0.836
C=C[C@@H](O)[C@H]1CC(c2ccccc2)=NO1,0.103,-0.565,-0.0062,-0.0611,-0.16,-0.121,1.12,-0.0793,-0.288,-1.53 (inactive),-0.184,0.0011 (inactive),0.15 (inactive),1.03 (inactive),0.167 (inactive),0.174,-0.183,0.154,0.334,-0.18
CN1C(=O)C2C=CC(C(O)C3CCCCC3)N(N(c3ccccc3)c3ccccc3)C2C1=O (stereo not given),-0.392,-1.14,0.0064,-0.702,-0.885,-0.732,0.131,-1.6,0.517,0.135 (inactive),0.0957,0.673 (inactive),0.0683 (inactive),-0.333 (inactive),0.355 (inactive),-0.0316,0.596,-0.08,0.0415,-0.298
Cc1ccc(C(C)CC(O)C2C=CC3C(=O)N(Cc4ccccc4)C(=O)C3N2n2cnnc2)o1 (stereo not given),1.54,0.942,-0.103,0.923,0.713,0.0103,-1.49,0.273,0.842,0.785 (inactive),1.36,-0.167 (inactive),0.928 (inactive),0.323 (inactive),1.14 (inactive),0.352,1.36,0.173,0.663,-0.265
COCC(=C=CC[C@@H](O)c1ccccc1OCCO)C[C@@H](O)c1ccccn1,-0.415,0.845,0.287,-0.853,0.968,0.466,-0.00359,0.913,0.293,-0.578 (inactive),0.088,-0.202 (inactive),1.2 (inactive),1.99 (inactive),-0.465 (inactive),-0.0795,0.0737,0.162,0.679,1.89
CC1CC/C=C\[C@H]2OC34C=CCN(c5ccc(Cl)cc5)C(=O)[C@H]3N(C(CO)C(C)C)C(=O)[C@]4(C)C2C(=O)O1 (stereo not given in full),0.776,-0.512,-0.432,-0.787,-0.648,-0.87,0.34,-0.626,-0.281,-0.391 (inactive),-0.293,0.24 (inactive),0.971 (inactive),0.199 (inactive),-0.27 (inactive),-1.17,-0.128,1.3,1.45,0.14
CC(C)C[C@H]1NC(=O)[C@H](C)NC(=O)[C@@]23C(=O)N[C@@H](Cc4ccccc4)C2[C@H](C)[C@@]2(C)O[C@H]2C3/C=C/C/C=C\CNC1=O (stereo not given in full),0.528,-0.071,-0.0739,-1.65,0.321,-0.28,0.141,0.253,0.649,-0.8 (inactive),-0.0392,0.288 (inactive),0.325 (inactive),2.03 (inactive),-0.0505 (inactive),-0.442,-0.176,-1.09,0.0821,0.366
C=CCOC(=O)[C@H]1[C@@H]2C(=O)O[C@@H](c3ccccc3)[C@@H](c3ccccc3)N2[C@@H](c2ccc(OCCOC(=O)[C@H]3C[C@H]4C(=O)N[C@@H](CCCCN(C)C)C(=O)N4[C@H]3c3ccc(O)cc3)cc2)[C@]12C(=O)Nc1ccccc12,-0.127,1.13,0.806,-0.104,1.43,1.59,-0.58,1.5,0.0515,-0.552 (inactive),0.468,-1.73 (inactive),-0.063 (inactive),-0.122 (inactive),-0.322 (inactive),-0.0375,0.0748,0.539,0.674,1.42
C=CCN1C(=O)[C@@]2(O[C@@H](CCO)[C@H]([Si](C)(C)c3ccc(OC)cc3)[C@H]2C)c2cc(NC(=O)[C@H](C)O)ccc21,2.01,1.19,1.38,0.114,0.346,0.0211,2.74,0.582,0.98,-0.676 (inactive),0.442,-5.04 (inactive),-0.856 (inactive),17.4 (active),-0.213 (inactive),0.0832,-0.0695,0.923,1.01,1.46
